BL2 CD40 inh: inhibitors of CD40-induced NF-kB signaling, primary screen, BL2 cells, luciferase reporter, single point. CD40L-induced, 4 h. inhibition, % at 10 µM. hit rate 0.94% among 83,000;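 active means mean inhibition of at least 50% with a set share of replicates also reaching that level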;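 further: 0% = neutral control wells and 100% = IKK inhibitor VII at 50 µM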
Numbers without * were called inactive; + = active, no number; [ ] = another dose, or the depositor's remark. This excerpt belongs to a sample that is enriched for hits.

SMILES	BL2 CD40 inh
CN(Cc1ccccc1)C(=O)C(Cc1ccc2ccccc2c1)NC(=O)C1CCCN1C(=O)Nc1ccccc1[N+](=O)[O-] (stereo not given)	15[25 µM]
O=C(C[C@@H]1CC[C@H]2[C@@H](COC[C@@H](O)CN2Cc2cc(F)ccc2F)O1)NCc1ccc(Oc2ccccc2)cc1	51*[25 µM]
CC(=O)Nc1ccc2c(c1)CC(=O)N(C)C[C@@H](C)[C@H](CN(C)C)O2	-1
Cc1cc(Br)ccc1SCC(=O)Nc1cccnc1	2
NC1=NN=C(c2ccc3c(c2)OCCO3)CS1	52*
Cn1cccc1C(=O)OCC(=O)NCc1ccc2c(c1)OCO2	-17
CC(=O)N1Cc2cc(C(=O)NCc3cccc(F)c3)nc(-c3cccc(C4=CCCC4)c3)c2[C@@H]1CCO	4
COc1ccc2c3c(n(C)c2c1)[C@@H](CO)N(C(C)=O)CC31CCN(Cc2ccccc2OC)CC1	16[25 µM]
c1ccc(-c2noc(C3CCC3)n2)nc1	2
CCCNC(=O)Nc1ccc2c(c1)C(=O)N(C)C[C@H](OC)[C@H](C)CN(C(=O)C1CCC1)[C@@H](C)CO2	3
N#C[C@H]1[C@@H](c2ccc(C#Cc3ccc(F)cc3)cc2)[C@H](CO)N1C(=O)C1CCCC1	15
CC(=O)Nc1ccc2c(c1)C(=O)N(C)C[C@H](C)[C@@H](CN(C)C)O2	34
CC1=C(C#N)c2nc(N)c(C#N)c(C)c2/C1=C\c1ccccc1	49*
O=C(Nc1cc(F)ccc1F)N[C@H]1CC[C@@H](CCn2cc(C3CCCC3)nn2)O[C@H]1CO	21
COC(=O)c1ccc2c(=O)[nH]c(COC(=O)c3c(-c4ccccc4)noc3C)nc2c1	29*
CC(=O)Nc1ccc2c(c1)CC(=O)N(C)C[C@H](C)[C@H](CN(C)C(C)=O)O2	1
CN1CCN(C(=O)C[C@H]2CC[C@H]3[C@@H](COC[C@H](O)CN3C(=O)Nc3ccc4c(c3)OCO4)O2)CC1	-39[25 µM]
Cc1nc(-c2ccc(F)cc2)c(CC(=O)NCC(=O)Nc2ccc(F)c(F)c2)s1	-4
COc1ccccc1S(=O)(=O)N[C@@H]1CC[C@H](CCNC(=O)C2CCCC2)O[C@@H]1CO	-4
Cc1cc(C(=O)COC(=O)c2ccc(O)cc2)c(C)n1CC1CCCO1 (stereo not given)	24
CCN(CC(=O)Nc1cc(Cl)ccc1C)C(=O)CSCc1c(C)noc1C	1
C[C@H]1CN([C@@H](C)CO)C(=O)CCCn2cc(nn2)CO[C@H]1CN(C)C(=O)Nc1ccc(-c2cccs2)cc1	-12[25 µM]
CCNC(=O)C[C@H]1CC[C@H]2[C@@H](COC[C@@H](O)CN2C(=O)C2CCCC2)O1	-11[25 µM]
Cc1cc(C(=O)COC(=O)c2ccc(Cl)c(S(N)(=O)=O)c2)c(C)n1CC1CCCO1 (stereo not given)	18
COc1cccc(S(=O)(=O)N(C)C[C@H]2OCc3ccccc3-c3ccccc3C(=O)N([C@H](C)CO)C[C@@H]2C)c1	8[25 µM]
SMILES	BL2 CD40 inh
COc1ccc(/C=N/NC(=O)c2nonc2C)cc1	64*
COc1ccc(NS(=O)(=O)c2cccc(C(=O)NN=Cc3ccc(OC)cc3OC)c2)cc1	-4
CC(=NNc1nc2ccccc2o1)c1ncccn1	80*
O=C(C[C@@H]1CC[C@H]2[C@@H](COC[C@@H](O)CN2S(=O)(=O)c2ccccc2)O1)NCCN1CCCCC1	4
C[C@@H]1CN(C)C(=O)Cc2cc(NS(C)(=O)=O)ccc2O[C@@H]1CN(C)S(C)(=O)=O	4
COc1ccccc1C(=O)N1C[C@H]2[C@@H](c3ccccc31)[C@H](CO)N2C(=O)C1CCCC1	4
CS(=O)c1ccccc1O (stereo not given)	12
COc1ccc(S(=O)(=O)N(C)C[C@H]2OCc3ccccc3-c3ccccc3C(=O)N([C@H](C)CO)C[C@@H]2C)cc1	-6
C[C@@H]1CN([C@H](C)CO)C(=O)c2c(c3ccccc3n2C)-c2ccccc2CO[C@@H]1CN(C)S(=O)(=O)c1cccc(F)c1	-8
C=C(CN(C)C)C(=O)c1cc(C)ccc1C	91*
CC(=O)N(C)C[C@@H]1Oc2ccc(NC(=O)NC(C)C)cc2CC(=O)N(C)C[C@H]1C	4
COCCOC(=O)C1=C(C)NC(C)=C(C(=O)OC(C)C)C1c1cccc([N+](=O)[O-])c1 (stereo not given)	-26
C[C@@H]1CN([C@@H](C)CO)C(=O)c2cccc(NS(=O)(=O)c3ccc(Cl)cc3)c2O[C@@H]1CN(C)Cc1ccc(C(=O)Nc2ccccc2N)cc1	+[25 µM]
CC1CCN(S(=O)(=O)c2ccc3c(c2)C(Cl)(Cl)C(=O)N3)CC1	53*
COc1cc(/C=N/n2cnnc2)ccc1OC(=O)c1cccnc1	19
COCC(=O)N1[C@H](C#N)[C@H](c2ccc(C#Cc3ccccc3F)cc2)[C@H]1CO	73*[25 µM]
CS(=O)(=O)N1C[C@@H]2N[C@H](C1)C2c1ccc(-c2ccc(F)cc2)cc1 (stereo not given in full)	14
CC(=O)N1[C@@H](CO)[C@@H](c2ccc(C3=CCCC3)cc2)[C@@H]1CNC(=O)CN(C)C	1
CC(=O)Nc1ccc2c(c1)CC(=O)N(C)C[C@H](C)[C@@H](CN(C)S(C)(=O)=O)O2	-4
O=C(c1ccccc1)c1cc(-c2ccccc2)on1	73*
N#C[C@H]1[C@@H](c2ccc(C#Cc3cccc(F)c3)cc2)[C@@H](CO)N1C(=O)C1CCCC1	1
CCCN1C[C@H](C)[C@@H](OC)CN(C)C(=O)c2cc(NC(=O)NC3CCCC3)ccc2OC[C@H]1C	-7
CC(C)NC(=O)N(C)C[C@@H]1Oc2ccc(NS(C)(=O)=O)cc2C(=O)N(C)C[C@@H]1C	5
O=C(NCCS(=O)(=O)NCCc1ccccc1)c1ccccc1	-4
COC(=O)c1ccc(CN2CC(=O)N3[C@H](CO)[C@H](c4ccc(-c5cccnc5)cc4)[C@H]3C2)cc1	-14[25 µM]

Screens: PubChem BioAssay, Broad Institute
